Assay results published in PubChem BioAssay AID1159580 (chemical genetic matrix, 2015).
Out of some 5,500 compounds screened, about 2,000 (36%) were called active. About 18% were inconclusive and are not listed. No stated cut-off is given here; in the data, active means normalized growth mostly below about 0.91 (no sharp cut-off); inconclusive means no clear call, values can overlap the other calls; inactive means mostly above about 0.92. The list shows a part of the results.

Assay: chemical genetic growth profiling, strain panel (AID 1159580);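 further: tested at 20 µM; growth read once vehicle control cultures reached saturation at 30 °C; 1 = growth at the plate median or of vehicle wells; lower values mean less growth of the strain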
Conditions: growth OD

Measured: normalized growth

CCC(=O)OCC(=O)[C@@]1(OC(=O)CC)[C@@H](C)CC2C3CCC4=CC(=O)C=C[C@]4(C)C3(F)[C@@H](O)C[C@@]21C (some centres undefined)
active: S. cerevisiae deletion strains, locus YJR043C, strain POL32, hits give low values 0.841 | S. cerevisiae deletion strains, locus YLR330W, strain CHS5, hits give low values 0.898 | S. cerevisiae deletion strains, locus YLR342W, strain FKS1 (second series), hits give low values 0.741 | S. cerevisiae deletion strains, locus YLR418C, strain cdc73, hits give low values 0.777 | S. cerevisiae deletion strains, locus YML032C, strain rad52, hits give low values 0.843 | S. cerevisiae deletion strains, locus YMR223W, strain ubp8, hits give low values 0.876 | S. cerevisiae deletion strains, locus YNL307C, strain MCK1, hits give low values 0.835 | S. cerevisiae deletion strains, locus YOR184W, strain ser1, hits give low values 0.838
inactive: S. cerevisiae deletion strains, locus YJR066W, strain TOR1, hits give low values 0.989 | S. cerevisiae deletion strains, locus YJR075W, strain HOC1, hits give low values 0.945 | S. cerevisiae deletion strains, locus YKL009W, strain mrt4, hits give low values 0.891 | S. cerevisiae deletion strains, locus YKL068W, hits give low values 0.958 | S. cerevisiae deletion strains, locus YKL085W, strain MDH1 (second series), hits give low values 0.959 | S. cerevisiae deletion strains, locus YKL085W, strain MDH1, hits give low values 0.959 | S. cerevisiae deletion strains, locus YKL160W, strain elf1, hits give low values 1.01 | S. cerevisiae deletion strains, locus YKR001C, strain vps1, hits give low values 0.916 | S. cerevisiae deletion strains, locus YKR026C, strain gcn3, hits give low values 0.997 | S. cerevisiae deletion strains, locus YKR091W, strain srl3, hits give low values 0.997 | S. cerevisiae deletion strains, locus YLL001W, strain dnm1, hits give low values 1.01 | S. cerevisiae deletion strains, locus YLL026W, hits give low values 1.01 | S. cerevisiae deletion strains, locus YLL041C, strain sdh2, hits give low values 0.994 | S. cerevisiae deletion strains, locus YLR027C, strain aat2, hits give low values 0.999 | S. cerevisiae deletion strains, locus YLR039C, strain RIC1, hits give low values 0.85 | S. cerevisiae deletion strains, locus YLR058C, strain SHM2, hits give low values 0.943 | S. cerevisiae deletion strains, locus YLR102C, strain apc9, hits give low values 0.973 | S. cerevisiae deletion strains, locus YLR113W, strain HOG1, hits give low values 1.05 | S. cerevisiae deletion strains, locus YLR221C, strain rsa3, hits give low values 1.01 | S. cerevisiae deletion strains, locus YLR258W, strain gsy2, hits give low values 0.997 | S. cerevisiae deletion strains, locus YLR262C, strain YPT6 (second series), hits give low values 1 | S. cerevisiae deletion strains, locus YLR262C, strain YPT6, hits give low values 0.772 | S. cerevisiae deletion strains, locus YLR268W, strain sec22, hits give low values 0.915 | S. cerevisiae deletion strains, locus YLR320W, strain mms22, hits give low values 1.02 | S. cerevisiae deletion strains, locus YLR342W, strain FKS1, hits give low values 1.01 | S. cerevisiae deletion strains, locus YLR357W, strain rsc2, hits give low values 1.02 | S. cerevisiae deletion strains, locus YLR370C, strain arc18, hits give low values 1 | S. cerevisiae deletion strains, locus YLR371W, strain rom2, hits give low values 0.95 | S. cerevisiae deletion strains, locus YLR384C, strain iki3, hits give low values 0.998 | S. cerevisiae deletion strains, locus YML016C, strain PPZ1, hits give low values 0.967 | S. cerevisiae deletion strains, locus YML120C, strain ndi1, hits give low values 0.995 | S. cerevisiae deletion strains, locus YML124C, strain tub3, hits give low values 0.953 | S. cerevisiae deletion strains, locus YMR058W, strain fet3, hits give low values 0.997 | S. cerevisiae deletion strains, locus YMR078C, strain ctf18, hits give low values 0.925 | S. cerevisiae deletion strains, locus YMR125W, strain sto1, hits give low values 0.984 | S. cerevisiae deletion strains, locus YMR129W, hits give low values 0.99 | S. cerevisiae deletion strains, locus YMR205C, strain PFK2, hits give low values 1.02 | S. cerevisiae deletion strains, locus YMR231W, strain pep5, hits give low values 1.02 | S. cerevisiae deletion strains, locus YMR307W, strain GAS1, hits give low values 0.642 | S. cerevisiae deletion strains, locus YNL067W, strain RPL9B, hits give low values 0.994 | S. cerevisiae deletion strains, locus YNL071W, strain lat1, hits give low values 0.998 | S. cerevisiae deletion strains, locus YNL128W, strain TEP1, hits give low values 0.941 | S. cerevisiae deletion strains, locus YNL153C, strain GIM3, hits give low values 0.945 | S. cerevisiae deletion strains, locus YNL183C, strain NPR1, hits give low values 0.974 | S. cerevisiae deletion strains, locus YNL209W, strain ssb2, hits give low values 0.994 | S. cerevisiae deletion strains, locus YNL233W, strain BNI4, hits give low values 0.902 | S. cerevisiae deletion strains, locus YNL248C, strain rpa49, hits give low values 0.994 | S. cerevisiae deletion strains, locus YNL250W, strain rad50, hits give low values 0.907 | S. cerevisiae deletion strains, locus YNL271C, strain bni1, hits give low values 0.951 | S. cerevisiae deletion strains, locus YNL298W, strain CLA4, hits give low values 0.942 | S. cerevisiae deletion strains, locus YNL322C, strain KRE1 (second series), hits give low values 0.982 | S. cerevisiae deletion strains, locus YNR049C, strain mso1, hits give low values 0.999 | S. cerevisiae deletion strains, locus YNR052C, strain pop2, hits give low values 0.955 | S. cerevisiae deletion strains, locus YOL012C, strain htz1 1.01 | S. cerevisiae deletion strains, locus YOL147C, strain pex11, hits give low values 0.958 | S. cerevisiae deletion strains, locus YOR001W, strain rrp6, hits give low values 0.992 | S. cerevisiae deletion strains, locus YOR061W, strain CKA2, hits give low values 0.93 | S. cerevisiae deletion strains, locus YOR069W, strain VPS5, hits give low values 0.973 | S. cerevisiae deletion strains, locus YOR070C, strain gyp1, hits give low values 1 | S. cerevisiae deletion strains, locus YOR080W, strain dia2, hits give low values 1.01 | S. cerevisiae deletion strains, locus YOR083W, strain WHI5, hits give low values 1 | S. cerevisiae deletion strains, locus YOR106W, strain vam3, hits give low values 0.995 | S. cerevisiae deletion strains, locus YOR136W, strain idh2, hits give low values 0.981 | S. cerevisiae deletion strains, locus YOR144C, strain elg1, hits give low values 0.953 | S. cerevisiae deletion strains, locus YOR231W, strain MKK1, hits give low values 0.994 | S. cerevisiae deletion strains, locus YOR265W, strain rbl2, hits give low values 1.01 | S. cerevisiae deletion strains, locus YOR270C, strain vph1, hits give low values 0.887 | S. cerevisiae deletion strains, locus YOR290C, strain snf2, hits give low values 0.981 | S. cerevisiae deletion strains, locus YOR316C, strain cot1, hits give low values 0.961 | S. cerevisiae deletion strains, locus YPL051W, strain arl3, hits give low values 1 | S. cerevisiae deletion strains, locus YPL055C, strain LGE1, hits give low values 0.853 | S. cerevisiae deletion strains, locus YPL078C, strain atp4, hits give low values 0.996 | S. cerevisiae deletion strains, locus YPL106C, strain sse1, hits give low values 1.03 | S. cerevisiae deletion strains, locus YPL240C, strain hsp82, hits give low values 0.997 | S. cerevisiae deletion strains, locus YPL256C, strain CLN2, hits give low values 0.998 | S. cerevisiae deletion strains, locus YPR119W, strain clb2, hits give low values 0.953 | S. cerevisiae deletion strains, locus YPR141C, strain kar3, hits give low values 0.964 | S. cerevisiae deletion strains, locus YPR163C, strain tif3, hits give low values 0.942 | S. cerevisiae deletion strains, locus YPR167C, strain met16, hits give low values 0.936 | S. cerevisiae deletion strains, strain wtn01, hits give low values 0.959 | S. cerevisiae strains, strain wild type, hits give low values 0.929
